Laboratory results taken from PubChem BioAssay AID1159580 (chemical genetic matrix, 2015).
The campaign covered roughly 5,500 compounds. About 2,000 (36%) were called active. Roughly 18% stayed inconclusive and do not appear here. Rule as the data show it: active = normalized growth mostly below about 0.91 (no sharp cut-off); inconclusive = no clear call, values can overlap the other calls; inactive = mostly above about 0.92. The list shows a part of the results.

Assay: chemical genetic growth profiling, strain panel (AID 1159580);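 also: tested at 20 µM; growth read once vehicle control cultures reached saturation at 30 °C; 1 = growth at the plate median or of vehicle wells; lower values mean less growth of the strain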
Conditions: growth OD
[1] = S. cerevisiae deletion strains, locus YAL040C, strain CLN3, hits give low values
[2] = S. cerevisiae deletion strains, locus YCL061C, strain MRC1 (second series), hits give low values
[3] = S. cerevisiae deletion strains, locus YDR150W, strain NUM1, hits give low values
[4] = S. cerevisiae deletion strains, locus YDR363W, strain ESC2, hits give low values
[5] = S. cerevisiae deletion strains, locus YER002W, strain NOP16, hits give low values
[6] = S. cerevisiae deletion strains, locus YGR229C, strain SMI1, hits give low values
[7] = S. cerevisiae deletion strains, locus YJR075W, strain HOC1, hits give low values
[8] = S. cerevisiae deletion strains, locus YMR263W, strain SAP30, hits give low values
[9] = S. cerevisiae deletion strains, locus YMR307W, strain GAS1, hits give low values
[10] = S. cerevisiae deletion strains, locus YNL153C, strain GIM3, hits give low values
[11] = S. cerevisiae deletion strains, locus YNL175C, strain NOP13, hits give low values
[12] = S. cerevisiae deletion strains, locus YNL197C, strain WHI3, hits give low values
[13] = S. cerevisiae deletion strains, locus YNL224C, strain SQS1, hits give low values
[14] = S. cerevisiae deletion strains, locus YNL322C, strain KRE1, hits give low values
[15] = S. cerevisiae deletion strains, locus YOR083W, strain WHI5 (second series), hits give low values
[16] = S. cerevisiae deletion strains, locus YAL013W, strain DEP1, hits give low values
[17] = S. cerevisiae deletion strains, locus YPL055C, strain LGE1, hits give low values
[18] = S. cerevisiae deletion strains, locus YPL241C, strain CIN2, hits give low values
[19] = S. cerevisiae deletion strains, locus YBR229C, strain ROT2, hits give low values
[20] = S. cerevisiae deletion strains, locus YDL101C, strain DUN1, hits give low values
[21] = S. cerevisiae deletion strains, locus YDL134C, strain PPH21, hits give low values
[22] = S. cerevisiae deletion strains, locus YEL061C, strain CIN8, hits give low values
[23] = S. cerevisiae deletion strains, locus YGR078C, strain PAC10, hits give low values
[24] = S. cerevisiae deletion strains, locus YHR030C, strain SLT2, hits give low values
[25] = S. cerevisiae deletion strains, locus YHR087W, strain rtc3, hits give low values
[26] = S. cerevisiae deletion strains, locus YJR043C, strain POL32, hits give low values
[27] = S. cerevisiae deletion strains, locus YLR039C, strain RIC1, hits give low values
[28] = S. cerevisiae deletion strains, locus YLR058C, strain SHM2 (second series), hits give low values
[29] = S. cerevisiae deletion strains, locus YLR085C, strain ARP6, hits give low values
[30] = S. cerevisiae deletion strains, locus YLR262C, strain YPT6, hits give low values
[31] = S. cerevisiae deletion strains, locus YML094W, strain GIM5, hits give low values
[32] = S. cerevisiae deletion strains, locus YMR219W, strain ESC1, hits give low values
[33] = S. cerevisiae deletion strains, locus YNL298W, strain CLA4 (second series), hits give low values
[34] = S. cerevisiae deletion strains, locus YNR030W, strain Alg12, hits give low values
[35] = S. cerevisiae deletion strains, locus YOL006C, strain TOP1, hits give low values
[36] = S. cerevisiae deletion strains, locus YPR135W, strain CTF4, hits give low values

Measured: normalized growth

O=C(c1ccc2c(c1)OCCO2)N1CCCCC1
inactive: [1] 0.989 | [2] 0.991 | [3] 1.01 | [4] 1.06 | [5] 0.986 | [6] 1.01 | [7] 1.03 | [8] 1 | [9] 1.01 | [10] 0.98 | [11] 0.992 | [12] 0.976 | [13] 1 | [14] 1.02 | [15] 0.993

O=C(OCCN1CCOCC1)C1(c2ccccc2)CCCCC1
inactive: [16] 1.07 | [1] 1.01 | [2] 1 | [3] 1.01 | [4] 1 | [5] 1.01 | [11] 1.01 | [12] 0.999 | [13] 0.996 | [14] 1.01 | [15] 1 | [17] 1.02 | [18] 0.999

O=C(CCN1CCOCC1)c1ccc2c(c1)OCCO2
active: [21] 0.836 | [22] 0.694 | [24] 0.51 | [27] 0.637 | [29] 0.259 | [30] 0.703 | [31] 0.802 | [34] 0.787 | [35] 0.708 | [18] 0.769
inactive: [16] 0.979 | [19] 0.982 | S. cerevisiae deletion strains, locus YCL061C, strain MRC1, hits give low values 1.01 | [20] 1.01 | [3] 1.01 | [23] 0.987 | [25] 0.988 | [26] 0.996 | [7] 1.01 | [28] 0.989 | [32] 0.99 | [8] 1 | [10] 1.03 | [33] 0.852 | [14] 0.968 | [17] 0.982 | [36] 0.737

CCNS(=O)(=O)c1cc(Cl)sc1Cl
inactive: [16] 0.992 | [19] 1.02 | [20] 0.99 | [21] 1.01 | [3] 0.947 | [22] 0.995 | [23] 1 | [6] 0.994 | [24] 1.05 | [25] 1 | [26] 1.01 | [7] 1.01 | S. cerevisiae deletion strains, locus YKL190W, strain CNB1, hits give low values 1 | [27] 0.989 | [28] 1.04 | [29] 0.983 | [30] 0.985 | [31] 1.01 | [32] 0.994 | [8] 1.01 | [9] 0.976 | [10] 1.01 | [33] 1.05 | [14] 0.992 | [34] 1.01 | [35] 1.02 | [17] 1.12 | [18] 1.01 | [36] 1.13 | S. cerevisiae strains, strain wild type, hits give low values 0.998
